Results from PubChem BioAssay (NCATS).
Records with an inconclusive call do not appear. A number with no mark means an inactive call. Active and inactive are the calls of the source. The call rests on the fitted dose curve; in most records, active means well fitted inhibition curve with a large enough effect; inconclusive means small, poorly fitted or top-dose-only effect, or effect the other way; inactive means flat fitted curve, though single readings scatter.

Target: ATP-dependent 6-phosphofructokinase (Trypanosoma brucei brucei) (UniProt O15648)
Sequence (O15648 whole entry, looked up): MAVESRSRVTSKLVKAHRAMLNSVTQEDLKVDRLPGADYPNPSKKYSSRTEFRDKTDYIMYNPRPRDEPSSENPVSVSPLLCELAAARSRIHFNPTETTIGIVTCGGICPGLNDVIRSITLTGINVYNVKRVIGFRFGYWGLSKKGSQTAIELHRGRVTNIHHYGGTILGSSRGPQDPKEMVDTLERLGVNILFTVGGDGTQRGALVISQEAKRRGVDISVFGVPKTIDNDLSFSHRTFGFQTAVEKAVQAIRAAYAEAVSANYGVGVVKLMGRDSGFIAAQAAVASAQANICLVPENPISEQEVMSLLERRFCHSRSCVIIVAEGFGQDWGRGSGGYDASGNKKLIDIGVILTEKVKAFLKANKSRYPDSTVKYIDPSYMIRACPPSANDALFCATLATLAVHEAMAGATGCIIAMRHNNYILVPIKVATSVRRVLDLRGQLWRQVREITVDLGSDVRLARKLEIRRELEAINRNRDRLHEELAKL
Experiment: qHTS Assay to Find Inhibitors of T. brucei phosphofructokinase: hit validation (AID 492961);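 on activity change, negative = inhibition: luminescence reports ADP formed as PFK phosphorylates fructose-6-phosphate with ATP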
Conditions: T. brucei PFK, ADP-Glo luminescence; series mostly up to 51.4 µM; activity change, negative = inhibition: at the top concentration
Text: NIH Molecular Libraries Probe Production Network [MLPCN] NIH Chemical Genomics Center [NCGC] Grant: 1 R03 MH092153-01 PI Name: Malcolm Walkinshaw, University of Edinburgh NCGC Assay Overview: Various species of the protozoan family Trypanosomatidae are responsible for a range of serious human diseases in tropical and subtropical areas of the world. […] Many of the disorders caused by trypanosomatids are fatal if left untreated, but most currently used drugs are inefficient and toxic. […] Oxidative metabolism involving the mitochondrial tricarboxylic acid cycle and oxidative phosphorylation are repressed in these parasites, and recent RNA interference (RNAi) experiments have shown that even partial depletion of certain individual glycolytic enzymes can lead to the death of cultured parasites. One such glycolytic enzyme, phosphofructokinase (PFK), catalyzes the formation of fructose-1,6-bisphosphate (F1,6BP) and ADP from fructose-6-phosphate (F6P) and ATP, and in many metabolic circumstances makes an important contribution to the control of flux through the glycolytic pathway. As a specific glycolytic target, PFK is particularly attractive as it catalyzes the first irreversible step in glycolysis, and structural and kinetic studies have shown very substantial and essential differences from corresponding host enzymes, allowing for the discovery of parasite-selective inhibitors. The goal of this screen is to find small-molecule inhibitors of T. brucei PFK using a biochemical assay that measures PFK activity as a function of ADP production. A luminescence-based assay for T. brucei PFK activity has been developed which uses luciferase to detect production of ADP. Traditional luciferase-based nucleotide detection reagents rely on ATP production as a direct substrate for the luciferase reaction; however, PFK catalyzes the transfer of a phosphate from ATP to F6P, resulting in the net depletion of ATP. To directly measure the ADP product of the PFK reaction, we used the ADP-Glo detection kit (Promega), which utilizes two separate reactions to 1) deplete all remaining uncatalyzed ATP and 2) convert all remaining ADP to ATP, which is then detected through a traditional luciferase-coupled reaction. Compounds were screened as a concentration-titration series that ranged from 57 uM to 0.7 nM.
NCGC Assay Protocol Summary: Substrate buffer was dispensed into white, solid 1536-well plates at 3uL/well in 0.1M triethanolamine (TEA) buffer, pH 8.0, containing final concentrations of 5 mM MgCl2, 0.01% Tween20, 0.5 mM fructose-6-phosphate (F6P) and 0.1mM ATP. Then, 23 nL of compounds or DMSO were delivered to each well using a pin tool. One uL T. brucei PFK (0.1M TEA, 0.01% Tween20, 0.1% bovine serum albumin (BSA) and 1.25nM PFK, final concentrations) was then dispensed, and plates were incubated at room temperature for 45 min. The luminescent detection reagent, ADP-Glo (Promega), was then added in two steps: the first reagent, ADP-Glo (which converts remaining uncatalyzed ATP), was added at 2.5uL/well and incubated for ten minutes at room temperature, and the second component, Kinase Detection reagent (which converts ADP to ATP as a substrate for luciferase-based luminescence), was added immediately after at 5uL/well, followed by one final ten minute room temperature incubation. The plates were measured on a ViewLux plate reader for luminescent signal using a clear filter with a one second exposure. The %Activity was determined from the corrected luminescence values. As no specific T. brucei PFK inhibitors have been identified in the literature, 1x (1.25nM) and 0x PFK enzyme controls (untreated) were included to normalize %Activity of identified inhibitors; 0x enzyme values corresponded to 100%Activity (full inhibition), while 1x PFK enzyme values were used to normalize 0%Activity (no inhibition). Concentration-response curves were fitted to the signals arising from the resulting luminescence. […]
Potency means the concentration at half of the fitted maximal effect.

SMILES | activity change, negative = inhibition | Potency
CC(=O)Oc1cc(C(F)(F)F)ccc1C(=O)O | -8.98% [at 24.3 µM] | –
CSCCC(N)C(=O)O (stereo not given) | -4.76% | –
C[C@H]1O[C@@H](O[C@H]2[C@@H](O)C[C@H](O[C@H]3[C@@H](O)C[C@H](O[C@H]4CC[C@@]5(C)[C@H](CC[C@@H]6[C@@H]5C[C@@H](O)[C@]5(C)[C@@H](C7=CC(=O)OC7)CC[C@]65O)C4)O[C@@H]3C)O[C@@H]2C)C[C@H](O)[C@@H]1O | 7.41% | –
CC(/C=C/C=C(\C)C(=O)O[C@@H]1O[C@H](CO[C@@H]2O[C@H](CO)[C@@H](O)[C@H](O)[C@H]2O)[C@@H](O)[C@H](O)[C@H]1O)=C\C=C\C=C(C)\C=C\C=C(/C)C(=O)O[C@@H]1O[C@H](CO[C@@H]2O[C@H](CO)[C@@H](O)[C@H](O)[C@H]2O)[C@@H](O)[C@H](O)[C@H]1O | -16.2% | –
COc1cc(C)c(/C=C/C(C)=C/C=C/C(C)=C/C(=O)O)c(C)c1C | 7.99% | –
CC(C)O | 9.22% | –
Cc1ncc(C[n+]2csc(CCO)c2C)c(N)n1 | 8.23% [at 24.3 µM] | –
CC[C@H]1OC(=O)[C@H](C)[C@@H](O[C@H]2C[C@@](C)(OC)[C@@H](O)[C@H](C)O2)[C@H](C)[C@@H](O[C@@H]2O[C@H](C)C[C@H](N(C)C)[C@H]2O)[C@](C)(O)C[C@@H](C)CN(C)[C@H](C)[C@@H](O)[C@]1(C)O | 6.63% | –
CN=C1C=CC(=C(c2ccc(N(C)C)cc2)c2ccc(N(C)C)cc2)C=C1 | -15.3% | –
CCN(CC)CCC(=O)N1c2ccccc2Sc2ccc(Cl)cc21 | 6.85% | –
S=C=Nc1ccc(N=C=S)cc1 | 0% | –
O=C(NNCS(=O)(=O)O)c1ccncc1 | 0% | –
CCCCC(CC)COS(=O)(=O)O (stereo not given) | 2.44% | –
NC(=S)NS(=O)(=O)c1ccc(N)cc1 | 11.1% | –
N[C@H](CC(=O)O)C(=O)O | -4.3% | –
CO/N=C(/C(=O)N[C@@H]1C(=O)N2C(C(=O)O)=C(COC(N)=O)CS[C@H]12)c1ccco1 | 6.94% | –
O=C(O)COc1ccccc1/C=N/NC(=O)c1ccncc1 | -9.63% | –
C=CC(=O)O | -0.601% | –
Cc1cc(-c2ccc(N=Nc3c(S(=O)(=O)O)cc4cc(S(=O)(=O)O)cc(N)c4c3O)c(C)c2)ccc1N=Nc1c(S(=O)(=O)O)cc2cc(S(=O)(=O)O)cc(N)c2c1O | – | 28.2 µM (active)
NCCN | 9.08% | –

SMILES | activity change, negative = inhibition | Potency
c1ccc2c(c1)Sc1ccccc1N2CCN1CCCC1 | 0% | –
Cc1ccc(S(=O)(=O)O)cc1C | 0.91% | –
CC(C)OC(=O)Nc1ccc2nc(-c3cscn3)[nH]c2c1 | 0% | –
NCCO/C=C/[C@H](N)C(=O)O | 0.806% | –
CCCc1nc(C(C)(C)O)c(C(=O)OCc2oc(=O)oc2C)n1Cc1ccc(-c2ccccc2-c2nn[nH]n2)cc1 | 8.56% | –
CC1=CCC2CC1C2(C)C (stereo not given) | 0.234% | –
COc1cc2c(cc1OC)[C@@H](Cc1cc(OC)c(OC)c(OC)c1)[N+](C)(CCCOC(=O)CC/C=C/CCC(=O)OCCC[N+]1(C)CCc3cc(OC)c(OC)cc3[C@H]1Cc1cc(OC)c(OC)c(OC)c1)CC2 (stereo not given in full) | -0.57% | –
O=C(O)CCCC/C=C(\c1ccccc1)c1cccnc1 | 11.3% | –
N#Cc1ccc2c(c1)N(CCCN1CCC(O)CC1)c1ccccc1S2 | -0.594% | –
C[C@H](CCCC(C)(C)O)[C@H]1CC[C@H]2[C@@H]3CC=C4C[C@@H](O)CC[C@]4(C)[C@H]3CC[C@]12C | 4.14% | –
O=c1n(CC2CO2)c(=O)n(CC2CO2)c(=O)n1CC1CO1 (stereo not given) | -8.88% | –
COC(=O)C(CN)c1c[nH]c2ccc(OC)cc12 (stereo not given) | 0% | –
CC(=O)N=c1sc(S(N)(=O)=O)nn1C | -2.59% [at 24.3 µM] | –
CCCCO | 12.4% | –
CC(=O)[C@H]1CC[C@H]2[C@@H]3C=CC4=CC(=O)CC[C@@]4(C)[C@H]3CC[C@]12C | 12.5% [at 24.3 µM] | –
O=P(O)(O)OP(=O)(O)OP(=O)(O)O | 3.06% | –
Oc1cc(O)cc(O)c1 | -0.381% | –
CC1(C)S[C@@H]2[C@H](NC(=O)C3(N)CCCCC3)C(=O)N2[C@H]1C(=O)O | -1.86% | –
O=C(O)[C@H]1C(=CCO)O[C@H]2CC(=O)N12 | -8.74% | –
CN(C)C=Nc1c(I)cc(I)c(CCC(=O)O)c1I | -10.3% | –
